Results from PubChem BioAssay (NCATS).
Results filed as inconclusive are left out. Activity calls are given as the source filed them. Calls follow the shape of the dose curve; as a rule, active = well fitted curve in the direction sought with a large enough effect; inconclusive = small, poorly fitted or top-dose-only effect, or another doubt; inactive = no such curve, though single readings can be large; an effect the other way counts as inactive or inconclusive.

Columns and labels:
[1] = Quantitative High-Throughput drug screen in 47 multiple myeloma cell lines against the NCATS MIPE library collection: KMS27_JCRB cell viability assay (AID 1918970); also: nearly all actives have a fitted effect of over 30% in size; also: potency is read from the fitted curve at half-maximal effect
Method in brief: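 Luminescent ATP read-out (CellTiter-Glo, 5 min at room temperature) after 48 h compound exposure of 500 KMS27_JCRB cells per well; DMSO wells define full viability and media-only wells zero.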

[2] = Quantitative High-Throughput drug screen in 47 multiple myeloma cell lines against the NCATS MIPE library collection: KMS26_JCRB cell viability assay (AID 1918975); also: nearly all actives have a fitted effect of over 45% in size; also: potency is read from the fitted curve at half-maximal effect
Method in brief: (§1)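 Inhibition of cell viability is measured here. Each line was plated at 500 cells per well, treated with MIPE 4.0 drugs, kept 48 hours at 37C, then assayed for ATP content by CellTiter-Glo luminescence.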

[3] = Quantitative High-Throughput drug screen in 47 multiple myeloma cell lines against the NCATS MIPE library collection: OCIMY1_PLB cell viability assay (AID 1918979); also: nearly all actives have a fitted effect of over 35% in size; also: potency is read from the fitted curve at half-maximal effect
Method in brief: (§2)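 Viability after 48 h drug exposure was measured as ATP-dependent luminescence. Cells, 500 per well, sat at 37 °C under 5% CO2; DMSO wells set 100%, media-only wells 0%.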

[4] = Quantitative High-Throughput drug screen in 47 multiple myeloma cell lines against the NCATS MIPE library collection: MM1S_ATCC cell viability assay (AID 1918980); also: potency is read from the fitted curve at half-maximal effect; nearly all actives have a fitted effect of over 45% in size
Method in brief: as §2

[5] = Quantitative High-Throughput drug screen in 47 multiple myeloma cell lines against the NCATS MIPE library collection: LP1_DSMZ cell viability assay (AID 1918982); also: nearly all actives have a fitted effect of over 35% in size; also: potency is read from the fitted curve at half-maximal effect
Method in brief: as §2

[6] = Quantitative High-Throughput drug screen in 47 multiple myeloma cell lines against the NCATS MIPE library collection: L363_DSMZ cell viability assay (AID 1918984); also: nearly all actives have a fitted effect of over 40% in size; also: potency is read from the fitted curve at half-maximal effect
Method in brief: as §2

[7] = Quantitative High-Throughput drug screen in 47 multiple myeloma cell lines against the NCATS MIPE library collection: KMS34_JCRB cell viability assay (AID 1918985); also: nearly all actives have a fitted effect of over 40% in size; also: potency is read from the fitted curve at half-maximal effect
Method in brief: as §2

[8] = Quantitative High-Throughput drug screen in 47 multiple myeloma cell lines against the NCATS MIPE library collection: OCIMY7_PLB cell viability assay (AID 1918987); also: potency is read from the fitted curve at half-maximal effect; nearly all actives have a fitted effect of over 65% in size
Method in brief: as §2

[9] = Quantitative High-Throughput drug screen in 47 multiple myeloma cell lines against the NCATS MIPE library collection: OCIMY5_PLB cell viability assay (AID 1918988); also: nearly all actives have a fitted effect of over 65% in size; also: potency is read from the fitted curve at half-maximal effect
Method in brief: as §2

[10] = Quantitative High-Throughput drug screen in 47 multiple myeloma cell lines against the NCATS MIPE library collection: OPM1_PLB cell viability assay (AID 1918989); also: nearly all actives have a fitted effect of over 40% in size; also: potency is read from the fitted curve at half-maximal effect
Method in brief: as §2

[11] = Quantitative High-Throughput drug screen in 47 multiple myeloma cell lines against the NCATS MIPE library collection: SKMM1_PLB cell viability assay (AID 1919863); conditions: SKMM1 myeloma viability, CellTiter-Glo ATP, 48 h; viability: hits give low values; also: nearly all actives have a fitted effect of over 35% in size; also: potency is read from the fitted curve at half-maximal effect
Method in brief: as §2

[12] = Quantitative High-Throughput drug screen in 47 multiple myeloma cell lines against the NCATS MIPE library collection: MOLP8_DSMZ cell viability assay (AID 1918977); also: nearly all actives have a fitted effect of over 45% in size; also: potency is read from the fitted curve at half-maximal effect
Method in brief: as §2

[13] = Quantitative High-Throughput drug screen in 47 multiple myeloma cell lines against the NCATS MIPE library collection: NCIH929_DSMZ cell viability assay (AID 1918978); also: nearly all actives have a fitted effect of over 35% in size; also: potency is read from the fitted curve at half-maximal effect
Method in brief: as §2

[14] = Quantitative High-Throughput drug screen in 47 multiple myeloma cell lines against the NCATS MIPE library collection: MM1R_ATCC cell viability assay (AID 1918981); also: nearly all actives have a fitted effect of over 35% in size; also: potency is read from the fitted curve at half-maximal effect
Method in brief: as §2

[15] = Quantitative High-Throughput drug screen in 47 multiple myeloma cell lines against the NCATS MIPE library collection: KMS28PE_JCRB cell viability assay (AID 1918983); also: nearly all actives have a fitted effect of over 35% in size; also: potency is read from the fitted curve at half-maximal effect
Method in brief: as §2

[16] = Quantitative High-Throughput drug screen in 47 multiple myeloma cell lines against the NCATS MIPE library collection: KMS12BM_JCRB cell viability assay (AID 1918971); also: nearly all actives have a fitted effect of over 35% in size; also: potency is read from the fitted curve at half-maximal effect
Method in brief: as §1

[17] = Quantitative High-Throughput drug screen in 47 multiple myeloma cell lines against the NCATS MIPE library collection: MMM1_PLB cell viability assay (AID 1918976)
Method in brief: as §2

[18] = Quantitative High-Throughput drug screen in 47 multiple myeloma cell lines against the NCATS MIPE library collection: KMS12PE_JCRB cell viability assay (AID 1918972); also: nearly all actives have a fitted effect of over 30% in size; also: potency is read from the fitted curve at half-maximal effect
Method in brief: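 qHTS of the MIPE 4.0 collection: 500 myeloma cells/well, 48 h drug exposure at 37C in 5% CO2, then CellTiter-Glo for 5 min at room temperature before luminescence reading.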

[19] = Quantitative High-Throughput drug screen in 47 multiple myeloma cell lines against the NCATS MIPE library collection: KMS20_JCRB cell viability assay (AID 1918973); also: nearly all actives have a fitted effect of over 45% in size
Method in brief: (§3)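 We plated 500 myeloma cells per well, pinned in MIPE 4.0 compounds, and incubated for 48 hours at 37C. ATP was then quantified with CellTiter-Glo, with DMSO and media-only wells defining 100% and 0%.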

[20] = Quantitative High-Throughput drug screen in 47 multiple myeloma cell lines against the NCATS MIPE library collection: KMS21BM_JCRB cell viability assay (AID 1918974); conditions: ATP luminescence, 48 h; viability: at 45.8 µM (top of the series) unless noted; also: potency is read from the fitted curve at half-maximal effect
Method in brief: as §3

CN(C)CCCC1(c2ccc(F)cc2)OCc2cc(C#N)ccc21 (stereo unspecified)
active: Potency [4] 18.7 µM | Potency [8] 11.8 µM | Potency [9] 18.7 µM
inactive: Potency [1] | Potency [2] | Potency [3] | Potency [5] | Potency [6] | Potency [7] | Potency [10] | viability [11] 106%

CCOC(=O)C1=C[C@@H](OC(CC)CC)[C@H](NC(C)=O)[C@@H](N)C1
inactive: Potency [1] | Potency [2] | Potency [12] | Potency [13] | Potency [3] | Potency [14] | Potency [5] | Potency [15] | Potency [7] | Potency [10] | viability [11] 108%

CN(C)c1ccc(O)c2c1C[C@H]1C[C@H]3[C@H](N(C)C)C(=O)C(C(N)=O)=C(O)[C@@]3(O)C(=O)C1=C2O
active: Potency [16] 18.7 µM | Potency [2] 13.2 µM | Potency [17] 18.7 µM | Potency [12] 20.9 µM | Potency [13] 16.6 µM | Potency [3] 18.7 µM | Potency [14] 16.6 µM | Potency [15] 20.9 µM | Potency [7] 16.6 µM | Potency [8] 10.5 µM | Potency [9] 9.35 µM

CCCCCCCCCCCCCCCCCCCCCCO
inactive: Potency [1] | Potency [18] | Potency [12] | Potency [3] | Potency [14] | Potency [15] | Potency [6] | Potency [7] | Potency [9] | Potency [10]

CC(C)c1ccc2oc3nc(N)c(C(=O)O)cc3c(=O)c2c1
inactive: Potency [1] | Potency [13] | Potency [14] | Potency [15]
active: Potency [8] 18.7 µM

O=c1oc2cc(O)ccc2s1
active: Potency [17] 16.6 µM | Potency [4] 0.935 µM
inactive: Potency [16] | Potency [19] | Potency [2] | Potency [13] | Potency [3] | Potency [14] | Potency [15] | Potency [6] | Potency [10]

Oc1ccc(-c2nc(-c3ccc(F)cc3)c(-c3ccncc3)[nH]2)cc1
inactive: Potency [1]
active: Potency [4] 16.6 µM | Potency [8] 9.35 µM | Potency [9] 16.6 µM | Potency [10] 20.9 µM

c1cnc2cc3c(cc2n1)C1CNCC3C1
inactive: Potency [16] | Potency [20] | Potency [2] | Potency [12] | Potency [3] | Potency [14] | Potency [5] | Potency [15] | Potency [7] | Potency [9] | Potency [10]

O=C(NCC1CCCCN1)c1cc(OCC(F)(F)F)ccc1OCC(F)(F)F (stereo unspecified)
active: Potency [1] 0.526 µM | Potency [18] 2.09 µM | Potency [13] 9.35 µM | Potency [4] 8.33 µM | Potency [6] 0.743 µM | Potency [8] 7.43 µM | Potency [10] 9.35 µM

CCOC(=O)C1=C(O)C(=O)N(Cc2ccccc2)C1
inactive: Potency [16] | Potency [18] | Potency [20] | Potency [12] | Potency [13] | Potency [3] | Potency [15] | Potency [10] | viability [11] 107%
active: Potency [17] 1.66 µM

CCCCc1ccc2nc(NC(=O)OC)[nH]c2c1
active: Potency [16] 0.0093 µM | Potency [18] 0.0047 µM | Potency [2] 1.48 µM | Potency [17] 3.32 µM | Potency [13] 0.935 µM | Potency [14] 0.059 µM | Potency [5] 0.0187 µM | Potency [15] 0.0148 µM | Potency [7] 0.0148 µM | Potency [9] 0.0037 µM | Potency [10] 0.0209 µM | Potency [11] 0.0469 µM

O=C1NC(=O)C(c2ccccc2[N+](=O)[O-])=C1Nc1ccc(O)c(Cl)c1
inactive: Potency [1] | Potency [3] | Potency [6] | Potency [10] | viability [11] 110%
active: Potency [18] 10.5 µM

C[C@]12CCC(=O)C=C1CC[C@@H]1[C@H]2[C@@H](O)C[C@@]2(C)[C@H]1CC[C@]2(O)C(=O)CO
inactive: Potency [1] | Potency [12] | Potency [3] | Potency [5] | Potency [15] | Potency [6] | Potency [9] | Potency [10] | viability [11] 138%

Cc1cc(=O)c2c(O)c3c(O)cc(=O)c4c3c3c(cc(O)c1c23)C(C)(C)C=4O
active: Potency [16] 4.69 µM | Potency [20] 4.18 µM | Potency [2] 6.62 µM | Potency [17] 0.372 µM | Potency [12] 2.64 µM | Potency [13] 0.296 µM | Potency [14] 4.18 µM | Potency [5] 5.9 µM | Potency [15] 6.62 µM | Potency [6] 0.743 µM | Potency [7] 13.2 µM | Potency [9] 8.33 µM | Potency [11] 5.26 µM

CC1(C)C(=O)N(CCN2CCC(C(=O)c3ccc(F)cc3)CC2)c2ccccc21
inactive: Potency [15]
active: Potency [1] 13.2 µM | Potency [18] 10.5 µM | Potency [3] 7.43 µM | Potency [4] 20.9 µM | Potency [14] 16.6 µM | Potency [6] 13.2 µM | Potency [9] 5.26 µM | Potency [10] 10.5 µM
